Records with an inconclusive call do not appear. A call without a number means that no potency is given here. Calls of active or inactive are those of the source. The call rests on the fitted dose curve; in most records, active means well fitted inhibition curve with a large enough effect; inconclusive means small, poorly fitted or top-dose-only effect; inactive means flat fitted curve, though single readings scatter.
These compounds were tested against Tyrosine-protein phosphatase non-receptor type substrate 1 (Homo sapiens) + Leukocyte surface antigen CD47 (Homo sapiens) (UniProt P78324+Q08722) (assay: CD47-SIRPalpha protein protein interaction - Alpha assay qHTS validation (AID 1347059;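 further: bead proximity luminescence from CD47 binding SIRPalpha after compound preincubation with SIRPalpha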)). Conditions: AlphaScreen CD47-His/biotin-SIRPalpha binding, LOPAC; series mostly up to 38.3 µM.
Tyrosine-protein phosphatase non-receptor type substrate 1 (Homo sapiens) + Leukocyte surface antigen CD47 (Homo sapiens), sequence (P78324 whole entry, looked up): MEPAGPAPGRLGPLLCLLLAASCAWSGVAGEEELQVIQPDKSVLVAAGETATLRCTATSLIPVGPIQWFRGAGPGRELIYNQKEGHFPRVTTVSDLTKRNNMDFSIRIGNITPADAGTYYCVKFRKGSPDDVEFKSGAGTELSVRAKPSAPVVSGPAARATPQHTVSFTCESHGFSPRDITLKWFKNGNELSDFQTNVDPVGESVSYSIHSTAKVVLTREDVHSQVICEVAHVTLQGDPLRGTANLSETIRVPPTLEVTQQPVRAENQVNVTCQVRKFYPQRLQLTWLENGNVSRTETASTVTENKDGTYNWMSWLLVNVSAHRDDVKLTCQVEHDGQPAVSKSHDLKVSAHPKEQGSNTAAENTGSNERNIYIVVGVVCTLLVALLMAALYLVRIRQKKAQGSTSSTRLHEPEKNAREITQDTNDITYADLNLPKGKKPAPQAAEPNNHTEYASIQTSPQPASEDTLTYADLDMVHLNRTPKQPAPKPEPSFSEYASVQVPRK
Tyrosine-protein phosphatase non-receptor type substrate 1 (Homo sapiens) + Leukocyte surface antigen CD47 (Homo sapiens), sequence (Q08722 whole entry, looked up): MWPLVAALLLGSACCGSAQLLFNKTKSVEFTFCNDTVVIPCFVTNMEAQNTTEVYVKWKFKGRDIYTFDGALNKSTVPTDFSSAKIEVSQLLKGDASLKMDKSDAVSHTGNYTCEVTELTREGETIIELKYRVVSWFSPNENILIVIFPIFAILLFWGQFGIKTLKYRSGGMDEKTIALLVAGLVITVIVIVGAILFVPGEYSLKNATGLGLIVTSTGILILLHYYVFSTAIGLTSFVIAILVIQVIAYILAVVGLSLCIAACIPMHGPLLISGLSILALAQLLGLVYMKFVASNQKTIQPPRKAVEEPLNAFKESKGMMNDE
Description: SIRPalpha is a myeloid cell expressed immunomodulatory receptor that binds the tumor expressed immune checkpoint CD47. Therapeutic disruption of this interaction leads to immune-mediated tumor rejection. This assay was used to quantitate CD47-SIRPalpha binding biochemically and evaluate chemical libraries for novel CD47-SIRPalpha inhibitors. To recapitulate the biological interaction of CD47 and SIRPalpha, we designed expression constructs to produce their recombinant, soluble, extracellular interaction domains. CD47 was produced with an N-terminal 6His tag. SIRPalpha was produced with an N-terminal Avi-Tag for site-specific biotin incorporation. The CD47-SIRPalpha interaction was measured by AlphaScreen using affinity tag linked reagents (Ni-NTA acceptor bead and streptavidin donor bead). SIRPalpha without biotin incorporation was used as a positive control inhibitor.
PROTOCOL TABLE (as described by Miller, T. et al. 2019)
SEQUENCE No. (e.g., 1, 2, 3, etc.); […] (e.g., Cells, Incubation, Reagent, etc.); VALUE and DESCRIPTION.
1a. Reagent. 2 uL SIRPalpha-biotin (25 nM) added to respective wells in Assay buffer; white/solid bottom high base, med bind 1536-well plates (Greiner 789075)
1b. Reagent. 2 uL Assay buffer negative control for background fluorescence
2. Reagent. 23 nL library compounds (7-pt, 1:4 intraplate titration series) or DMSO control transferred by Pin Tool
3. Centrifuge. Centrifuge plate for 30 s at 1000 RPM
4. Incubation.#Incubate reagents at room temperature for 30 min, protected from light
5. Reagent. 2 uL CD47-His (12.5 nM) in Assay buffer
6. Centrifuge. Centrifuge plate for 30 s at 1000 RPM
7. Incubation.#Incubate reagents at room temperature for 30 min, protected from light
8. Reagent. 1 uL Ni-NTA beads (10 ug/mL) added to respective wells
9. Reagent. 1 uL SAV beads (10 ug/mL) added to respective wells
10. Centrifuge. Centrifuge plate for 30 s at 1000 RPM
11. Incubation. Incubate reagents at room temperature for 30 min, protected from light
12. Detector. Measure AlphaScree n on EnVision (1536A1 aperture)
Where possible, perform Donor bead dilution and addition away from direct sunlight or with bright overhead lights turned off (<100 lux, similar to hallway lighting). Lighting should still be bright enough to allow accurate pipetting.
1. Assay buffer composition.#Phosphate buffered saline (PBS; 10 mM Phosphate, 137 mM NaCl, and 2.7 mM KCl; pH 7.4), 0.05% IGEPAL CA-630
2. 23nL of […] library compounds (7 plates) or DMSO vehicle control transferred to 9 Greiner white/solid bottom high base, TC plates in 7 interplate 1:5 titrations (see Yasgar, A. et al. 2008) with Pintool. Two of the 9 plates are DMSO-only in compound field at beginning and end of compound library-treated plates.
12. Aperture = 1536 plate HTS AlphaScreen; plate-detector distance = 0; Total measurement time = 240; Ex. time = 80 ms (33%); Afterglow CT1 corr. factor = 0; Glow CT2 corr. factor = 0; Bleach CT3 corr. factor = 0; Ref. signal= 417733; Ref. AD gain = 2
Potency means the concentration at half of the fitted maximal effect.

| Compound | Potency |
| --- | --- |
| O=C(O)C1=CC(=C(c2ccc(O)c(C(=O)O)c2)c2ccc(O)c(C(=O)O)c2)C=CC1=O | 464 nM (active) |
| Cn1cc(C(=O)OCC2CCN(CCNS(C)(=O)=O)CC2)c2ccccc21 | inactive |
| COc1cc([C@@H]2c3cc4c(cc3[C@H](O)C3COC(=O)[C@@H]32)OCO4)cc(OC)c1OC (stereo not given in full) | inactive |
| NCCS(=O)O | inactive |
| N=C(N)c1ccccc1 | inactive |
| NC(=Nc1ccccc1)NC(=O)c1nc(Cl)c(N)nc1N | inactive |
| O=C(O)c1ccccc1Nc1cccc(OCc2ccc3ccccc3n2)c1 | inactive |
| COc1ccc(C(=O)NCc2cccnc2)cc1C(=O)NCc1cccnc1 | inactive |
| CC(N)(Cc1ccc(O)cc1)C(=O)O (stereo not given) | inactive |
| CN1CCc2cc(Cl)c(O)cc2[C@@H](c2ccccc2)C1 | inactive |
| CCC(=O)N1CCN(C(=O)c2ccccc2)CC1 | inactive |
| C[C@H]1CC2C3CCC4=CC(=O)C=C[C@]4(C)[C@@]3(Cl)[C@@H](O)C[C@]2(C)[C@@]1(O)C(=O)CO (stereo not given in full) | inactive |
| N[C@H](C(=O)O)[C@H](O)C(=O)O | inactive |
| CN(C)CCC(c1ccc(Br)cc1)c1ccccn1 (stereo not given) | inactive |
| COc1ccccc1N1CCN(CCCNc2c(C)c(=O)n(C)c(=O)n2C)CC1 | inactive |
| NCC(O)C1CCCCCCC1 (stereo not given) | inactive |
| c1ccc2c(c1)CC(N1CCN(c3cccc4c3OCCO4)CC1)C2 | inactive |
| CCCCCCC(=O)OC1CC(C)(C)NC(C)(C)C1 | inactive |
| CCCCCCCC/C=C\CCCCCCCC(=O)NCCc1ccc(O)c(O)c1 | inactive |
| CCCCCC[C@@H]([C@@H](C)O)n1cnc2c(N)ncnc21 | inactive |

| Compound | Potency |
| --- | --- |
| NC(=O)c1cc[n+](CC2=C(C(=O)O)N3C(=O)[C@@H](NC(=O)[C@@H](c4ccccc4)S(=O)(=O)[O-])[C@H]3SC2)cc1 | inactive |
| CCCCC[C@H](CC(=O)NO)C(=O)N[C@H](C(=O)N1CCC[C@H]1CO)C(C)C | inactive |
| C[C@](Cc1ccc(O)c(O)c1)(NN)C(=O)O | inactive |
| CO/N=C(\C(=O)N[C@@H]1C(=O)N2C(C(=O)O)=C(CSc3nc(=O)c(O)nn3C)CSC12)c1csc(N)n1 (stereo not given in full) | inactive |
| c1ccc2nc(C3=NCCN3)ccc2c1 | inactive |
| c1ccc2c(c1)CCC[C@H]2Nc1nc2ccccc2[nH]1 | inactive |
| O=C1C2C=CC=CC2=NC(=S)N1CCN1CCC(=C(c2ccc(F)cc2)c2ccc(F)cc2)CC1 (stereo not given) | inactive |
| O=c1cc(-c2ccccc2F)[nH]c2cc3c(cc12)OCO3 | inactive |
| N=C(N)c1ccc(N)cc1 | inactive |
| CC(C)C[C@H](NC(=O)C1OC1C(=O)O)C(=O)NCCCCN=C(N)N (stereo not given in full) | inactive |
| COc1ccc2c(c1)c(CC(=O)O)c(C)n2Cc1ccc(Cl)cc1 | inactive |
| CC(C)(CO)Cc1cc(C(C)(C)C)c(O)c(C(C)(C)C)c1 | inactive |
| C=C1C[C@@]23CC[C@H]4[C@@](C)(CCC[C@@]4(C)C(=O)OC4OC(CO)C(O)C(O)C4O)[C@@H]2CC[C@]1(OC1OC(CO)C(O)C(O)C1OC1OC(CO)C(O)C(O)C1O)C3 (stereo not given in full) | inactive |
| CCCc1c(-c2ccc(O)cc2)nn(-c2ccc(O)cc2)c1-c1ccc(O)cc1 | inactive |
| Cc1cccc(C2CN(C)CCc3c2cc(O)c(O)c3Cl)c1 (stereo not given) | inactive |
| CN1Cc2sccc2C(c2ccc(O)c(O)c2)C1 (stereo not given) | inactive |
| CCCCOC(=O)NS(=O)(=O)c1sc(CC(C)C)cc1-c1ccc(Cn2c(CC)nc3c(C)cc(C)nc32)cc1 | inactive |
| CCCCCCCCCCCCCCSCC(=O)O | inactive |
| Nc1ccc(N2C(=O)c3ccccc3C2=O)c(Cl)c1 | inactive |
| O=C(O)C1=CCCN(CCON=C(c2ccccc2)c2ccccc2)C1 | inactive |

From PubChem BioAssay (NCATS)
